# Laboratory results taken from the OligoGym collection.
# Biological target: FZR1
# Test: pooled miR-30 sensor sort-seq; sequence = guide strand
# Details: shRNA
# Also: reference of the scale not given here.
row,Sequence,sensor-assay potency score (higher = more potent)
1,TTGCACACTTGGGAGCCCGTGT,-0.748
2,TTTGTCGAACGGGTTTTGCTAA,-0.856
3,TCTGTGGACCACTTGAGCCCGC,-0.976
4,TACACTGCAGTGGTTGTCCTGT,-0.434
5,TCTGGTTCTGTGAGTAGCCGTG,-0.152
6,TCATTCTGGATGACGATCTGGC,0.47
7,TTCTGTGAGTAGCCGTGCGTGC,-1.08
8,TGTCCTGTCAGCGTGTTCCAGA,-0.846
9,TTCTCATTCTCGTTAATCCTGT,-0.581
10,TGAGACTCCAGGATCCTCCAGG,-0.492
11,TGAGAGGTCACAGAGCCGCGTC,-0.649

# Biological target: GAA
# Test: as above
# Details: shRNA
row,Sequence,sensor-assay potency score (higher = more potent)
1,TTTGCAGGGATGTAGCAACAGC,-1.16
2,TTAGCTGGATCTTTGATCGTGA,0.689
3,TTGAACGTGAAGTCCCTCCGGG,0.671
4,TCCTCGGAGAACTCCACGCTGT,-1.76
5,TTTAGAATCTCCCAAGTCCTGT,0.11
6,TACTGCTGCACCACGCTCTTGG,0.362
7,TAGTCCAGGTCGTTCCACTGGA,-0.244
8,TGAACGTGAAGTCCCTCCGGGA,-0.701
9,TTCTCCAGCTTGTAGCTGGGGT,-0.57
10,TTGTGGTTCCGCATGAAGGGGT,-0.144
11,AATCTTATTAACACAGAGCAGC,-1.53
12,TACAATCTTATTAACACAGAGC,-0.86
13,TTGATCGTGAAGTGGAGGCGGT,-0.412
14,TTAAACTGCAGGATTTCTGGCA,0.151
15,TAGAGGTTCGCACCGGGCGTGG,-1.37
16,TTGGTGTCGGGGCTGTAGGTGA,-0.824
17,TAAACTGCAGGATTTCTGGCAC,-0.0629
18,TAACACAGAGCAGCCCTCCAGG,-0.565
19,TTTGATCGTGAAGTGGAGGCGG,0.187
